From PubChem BioAssay AID1159580 (chemical genetic matrix, 2015)
Among all 5,500 compounds or so, about 2,000 (36%) were called active. Roughly 18% stayed inconclusive and do not appear here. The list shows a part of the results. A number with no mark means an inactive call. Cut-off read from the data, not from the text of the source: active = normalized growth mostly below about 0.91 (no sharp cut-off); inconclusive = no clear call, values can overlap the other calls; inactive = mostly above about 0.92.

Experiment: chemical genetic growth profiling, strain panel (AID 1159580);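 note: tested at 20 µM; growth read once vehicle control cultures reached saturation at 30 °C; 1 = growth at the plate median or of vehicle wells; lower values mean less growth of the strain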
Settings: growth OD

Q: For O/N=C\c1sccc1Oc1ccccc1, which normalized growth (S. cerevisiae deletion strains, locus YAL013W, strain DEP1, hits give low values) is on record?
A: 0.964

Q: And the normalized growth (S. cerevisiae deletion strains, locus YBR229C, strain ROT2, hits give low values)?
A: 0.958

Q: And the normalized growth (S. cerevisiae deletion strains, locus YCL061C, strain MRC1, hits give low values)?
A: 0.942

Q: And the normalized growth (S. cerevisiae deletion strains, locus YDL101C, strain DUN1, hits give low values)?
A: 0.926

Q: What about the normalized growth (S. cerevisiae deletion strains, locus YDR150W, strain NUM1, hits give low values) of the same compound?
A: 0.953

Q: And the normalized growth (S. cerevisiae deletion strains, locus YEL061C, strain CIN8, hits give low values)?
A: 0.869 (active)

Q: And the normalized growth (S. cerevisiae deletion strains, locus YGR078C, strain PAC10, hits give low values)?
A: 0.952

Q: What about the normalized growth (S. cerevisiae deletion strains, locus YHR030C, strain SLT2, hits give low values) of the same compound?
A: 0.729

Q: And the normalized growth (S. cerevisiae deletion strains, locus YHR087W, strain rtc3, hits give low values)?
A: 1.01

Q: And the normalized growth (S. cerevisiae deletion strains, locus YJL187C, strain SWE1, hits give low values)?
A: 1.01

Q: What about the normalized growth (S. cerevisiae deletion strains, locus YJR043C, strain POL32, hits give low values) of the same compound?
A: 1

Q: What about the normalized growth (S. cerevisiae deletion strains, locus YJR075W, strain HOC1, hits give low values) of the same compound?
A: 0.978

Q: And the normalized growth (S. cerevisiae deletion strains, locus YLR039C, strain RIC1, hits give low values)?
A: 0.954

Q: And the normalized growth (S. cerevisiae deletion strains, locus YLR058C, strain SHM2 (second series), hits give low values)?
A: 0.997

Q: What about the normalized growth (S. cerevisiae deletion strains, locus YLR085C, strain ARP6, hits give low values) of the same compound?
A: 0.911

Q: And the normalized growth (S. cerevisiae deletion strains, locus YLR262C, strain YPT6, hits give low values)?
A: 0.931

Q: What about the normalized growth (S. cerevisiae deletion strains, locus YML094W, strain GIM5, hits give low values) of the same compound?
A: 0.927

Q: And the normalized growth (S. cerevisiae deletion strains, locus YMR219W, strain ESC1, hits give low values)?
A: 0.977

Q: And the normalized growth (S. cerevisiae deletion strains, locus YMR263W, strain SAP30, hits give low values)?
A: 0.968

Q: What about the normalized growth (S. cerevisiae deletion strains, locus YNL128W, strain TEP1, hits give low values) of the same compound?
A: 0.98

Q: And the normalized growth (S. cerevisiae deletion strains, locus YNL153C, strain GIM3, hits give low values)?
A: 0.905 (active)

Q: And the normalized growth (S. cerevisiae deletion strains, locus YNL298W, strain CLA4 (second series), hits give low values)?
A: 0.962

Q: What about the normalized growth (S. cerevisiae deletion strains, locus YNL322C, strain KRE1, hits give low values) of the same compound?
A: 0.988

Q: What about the normalized growth (S. cerevisiae deletion strains, locus YNR030W, strain Alg12, hits give low values) of the same compound?
A: 0.932

Q: What about the normalized growth (S. cerevisiae deletion strains, locus YOL006C, strain TOP1, hits give low values) of the same compound?
A: 0.795

Q: And the normalized growth (S. cerevisiae deletion strains, locus YPL055C, strain LGE1, hits give low values)?
A: 0.98

Q: What about the normalized growth (S. cerevisiae deletion strains, locus YPL241C, strain CIN2, hits give low values) of the same compound?
A: 0.917

Q: And the normalized growth (S. cerevisiae deletion strains, locus YPR135W, strain CTF4, hits give low values)?
A: 0.648

Q: And the normalized growth (S. cerevisiae strains, strain wild type, hits give low values)?
A: 0.953
